High-throughput results from PubChem BioAssay.
Beta cell apopt = beta cell apoptosis inhibition; AID 435005; hit rate 0.8% among 300,000; INS-1E cytokine-induced death, ATP luminescence, 48 h; percent of positive-control rescue, neutral wells zero; protection from apoptosis, % (test concentration not listed);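 active means Every replicate reaches about 75%, or at least half do and their mean reaches it too, limit read from the data; inconclusive means At least half of replicates reach the limit but their mean does not; inactive means Under half of replicates reach the limit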;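 further: higher means more ATP so stronger rescue from cytokine killing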
Shn3 3UTR inh = inhibitors of Schnurri-3 3'UTR reporter in osteoblasts. hit rate 0.52% among 360,000. inhibition, % at 12.5 µM. Clone20 osteoblast Shn3 3'UTR firefly luciferase, 24 h. AID 588674;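 active means mean inhibition of at least 75% with every replicate also reaching 75%; inconclusive means mean inhibition at least 75% but some replicate below; inactive means mean inhibition below 75%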
Jurkat NFkB inh = lowers PMA/ionomycin-induced NF-kB signal in Jurkat cells. PMA/ionomycin-induced NF-kB luciferase reporter, luminescence. inhibition, % at 4 µM. hit rate 0.53% among 330,000. AID 435003; in the data active means inhibition above about 50%
Calb FLC = affects C. albicans growth with fluconazole; growth inhibition, % (concentration not given with the values); hit rate 0.57% among 300,000; C. albicans CaCi-2 (fluconazole-resistant clinical isolate) + fluconazole, Alamar Blue growth, 48 h; AID 1979;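 active means growth inhibition above about 58% in most replicates, limit read from the data, passing the limit was not always enough; inconclusive means exactly half the replicates above a set limit; inactive means most replicates below a set limit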;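 further: all wells also contain fluconazole at 8 µg/ml as a sub-toxic cotreatment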
697 NFkB inh = inhibitors of the PMA/ionomycin-induced NF-kB reporter in 697 B cells; 697 B-cell NF-kB luciferase reporter, 16 h; inhibition, % at 4 µM; AID 435022; hit rate 0.33% among 330,000; in the data active means inhibition above about 35%
Jurkat NFkB conf = inhibitors of the PMA/ionomycin-induced NF-kB reporter in Jurkat cells, retest; hit rate 27% among 2,700; shares compounds with Jurkat NFkB inh; Jurkat NF-kB luciferase, 16 h; inhibition, % at 4 µM;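 active means inhibition reaching about 45% at 4 µM in either replicate, limit read from the data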
697 NFkB conf = inhibitors of the PMA/ionomycin-induced NF-kB reporter in 697 B cells, retest; shares compounds with 697 NFkB inh; 697 B-cell NF-kB luciferase, 16 h; inhibition, % at 4 µM; hit rate 35% among 2,000; in the data active means inhibition mostly above about 28%, no sharp cut-off; inactive means mostly below about 22%
Hits are given with their value; i = inactive; ? = inconclusive; nt = no result given. Sampled rows, rich in hits. Any-hit rate of the full collection: about 2%.

SMILES	Beta cell apopt	Shn3 3UTR inh	Jurkat NFkB inh	Calb FLC	697 NFkB inh	Jurkat NFkB conf	697 NFkB conf
COCCNC(=O)/C(C#N)=C/c1c(N2CCN(c3ccc(OC)cc3)CC2)nc2c(C)cccn2c1=O	i	i	i	i	i	nt	nt
COc1ccc(-c2cc3nc4n(c(=O)c3s2)CCCCC4)cc1	i	i	i	i	i	i	i
CCOc1ccc(NC(=O)C(C)Oc2ccc(C#N)cc2)cc1S(=O)(=O)N1CCCC1 (stereo unspecified)	i	i	i	nt	i	nt	nt
COc1cc(SC)ccc1C(=O)NC(C)C	i	i	i	i	i	nt	nt
O=C(Nc1ccc2ccccc2c1)c1ccc(Cl)cc1	nt	i	i	i	i	i	i
CCOC(=O)c1cnc(SCc2ccccc2)nc1N	i	i	i	i	i	nt	i
Cc1cc(/C=N/NC(=O)c2cccs2)c(C)n1-c1ccccc1	i	i	i	i	i	i	i
CC(C)c1ccc(-c2nnn(CCC(=O)O)n2)cc1	i	i	60.2	i	70.5	62.0	70.0
O=C(OCCc1ccccc1)c1cc(O)c(O)c(O)c1	i	i	i	i	i	nt	i
CCOc1ccc2nc(NC(=O)c3ccco3)sc2c1	i	i	i	?	i	nt	i
Cc1nnc(SC(C)C(=O)Nc2ccc3ccccc3c2)[nH]c1=O (stereo unspecified)	i	i	i	i	i	nt	nt
COc1ccccc1C(=O)Nc1nc(-c2ccc(S(=O)(=O)N3CCOCC3)cc2)cs1	85	89	76	i	41	61	30
O=C(CCl)N=c1sccn1Cc1ccccc1Cl	i	i	91	i	104	71	94
CCC(=O)Nc1ccc2nc(C3CC3)n(Cc3ccc(C(C)(C)C)cc3)c(=O)c2c1	i	i	i	i	i	i	i
Cn1c(-c2ccc(F)c(F)c2)cc2onc(-c3ccccc3)c2c1=O	i	i	i	nt	i	i	nt
CCOC(=O)c1cn[nH]c1NC(=S)Nc1ccc(Cl)cc1	i	i	i	i	i	i	i
COc1ccc(-c2cc3nc(C)n(N)c(=O)c3s2)cc1	i	89	80	i	53	83	49
COc1ccc(CN(C(=O)/C=C/C(=O)c2ccc(OC)cc2O)C(C(=O)NC2CCCCC2)c2ccncc2)cc1 (stereo unspecified)	i	i	i	i	i	nt	nt
O=C(Nc1ccc2c(c1)CCC2)c1ccccc1	i	i	i	i	i	i	nt
Clc1ccccc1-c1nc(-c2ccc(Br)o2)no1	i	i	i	i	i	i	i
C=CCn1c(=O)c2ccccc2n2c(SC(C)C(N)=O)nnc12 (stereo unspecified)	i	i	i	i	i	nt	nt
Cc1sc2ncnc(NCC3CCCO3)c2c1C (stereo unspecified)	i	i	i	i	i	nt	nt
Nc1c(C(=O)Nc2cccc(F)c2)nnn1-c1ccc2c(c1)OCCO2	i	i	i	i	i	i	i
C[C@H](NC(=O)c1nc[nH]c1C(=O)NC(c1ccccc1)c1ccccc1)C(=O)OCc1ccccc1	i	i	i	i	i	nt	nt
COc1ccc(C(C(=O)NC2CCCCC2)N(C(=O)CCl)c2ccc(C)cc2)cc1 (stereo unspecified)	i	i	95	i	95	i	i
SMILES	Beta cell apopt	Shn3 3UTR inh	Jurkat NFkB inh	Calb FLC	697 NFkB inh	Jurkat NFkB conf	697 NFkB conf
O=C(Oc1ccc2ccccc2c1Cl)N1CCCC1	i	i	i	i	i	i	i
COc1cccc2c1C(=O)c1c(O)c3c(c(O)c1C2=O)C[C@@](O)(C(=O)CO)C[C@@H]3O[C@H]1C[C@H](N)[C@@H](O)[C@H](C)O1	i	i	94.0	nt	86.5	89.9	92.2
CCOc1ccc(/C=C2\SC(=S)N(CCC(=O)O)C2=O)cc1	i	i	52	i	77	61	66
Cc1cc(O)c2c(c1O)C(=O)[C@]13C(=C2O)C(=O)[C@@H]2[C@@H](O)[C@H]1[C@@H]1[C@H](O)[C@H]3C(=O)C3=C(O)c4c(O)cc(C)c(O)c4C(=O)[C@]312	nt	92.0	85.0	nt	43.8	86.8	i
Cc1cccc2nc(COc3ccc(-c4ccccc4)cc3)cn12	nt	nt	i	i	i	nt	i
COC(=O)Cc1coc2cc(OC)ccc12	i	i	i	nt	i	nt	nt
CC(=O)c1c(C)nc(Nc2nc3ccccc3s2)nc1C	i	i	i	i	i	nt	i
CC[C@@]1(O)C(=O)OCc2c1cc1n(c2=O)Cc2cc3c(N)cccc3nc2-1	98.4	i	81.2	i	77.5	84.1	i
CCn1c(=O)c(=O)[nH]c2cc(C(=O)NC(C)c3ccc(S(N)(=O)=O)cc3)ccc21 (stereo unspecified)	i	i	i	i	i	nt	nt
Cc1ccc(N/C=C/C(=O)c2cccs2)cc1C	i	i	i	i	i	i	i
Cc1ccc2nc(CSc3nc(C)cc(C)c3C#N)[nH]c2c1	i	i	i	i	i	i	nt
Cc1ccc(NC(=O)[C@H](Cc2c[nH]c3ccccc23)NC(=O)[C@@H]2Cc3ccccc3CN2)c(C)c1	i	i	i	i	i	nt	i
C(=N\Nc1nc2ccccc2s1)/c1ccc2c(c1)OCO2	i	i	i	i	i	i	i
CCOc1cccc(C(=O)Nc2ccc3ccccc3c2)c1	i	i	i	i	i	i	i
C[C@H](NC(=O)c1nc[nH]c1C(=O)N[C@@H](C)C(=O)OCc1ccccc1)C(=O)OCc1ccccc1	i	i	51.3	i	55.6	85.5	60.0
O=[N+]([O-])c1cc(CN2CCCC2)c2cccnc2c1O	i	i	nt	nt	nt	nt	nt
COc1ccccc1N1CCN(S(=O)(=O)c2c(C(=O)N3CCOCC3)c(C)n(C)c2C)CC1	i	i	i	i	i	nt	nt
Cc1ccc(-n2c(O)c(C=Nc3ccccc3-c3n[nH]c(=S)[nH]c3=O)c3ccccc3c2=O)c(C)c1	i	i	i	i	i	nt	nt
CCc1c(O)nc(SCC(=O)Nc2ccccc2OC)n(-c2ccccc2C)c1=O	i	i	i	i	i	nt	nt
C(=N\Nc1nc(Nc2ccccc2)nc(N2CCOCC2)n1)/c1c[nH]c2ccccc12	nt	nt	82	i	60	i	49
CN1/C(=C\C(=O)C[n+]2ccc3ccccc3c2)C(C)(C)c2ccccc21	nt	i	83.4	i	49.4	78.6	i
COc1ccc(-c2cn3c4c(sc3n2)CCCC4)cc1	i	i	i	i	i	i	i
C=COc1ccc(N2C(=O)c3ccccc3OC2C)cc1 (stereo unspecified)	i	i	i	i	i	nt	nt
CCc1nnc(NC(=O)CN2CCCC(C)C2)s1 (stereo unspecified)	i	i	i	i	i	nt	nt
Cc1ccc(S(=O)(=O)CCC(=O)OC2CC(C)OC2=O)cc1 (stereo unspecified)	i	i	i	nt	i	i	nt
COc1ccc(/C=C2\SC(=O)N(CCCC(=O)Nc3cc(Cl)ccc3C(=O)O)C2=O)cc1	i	i	72.5	nt	91.8	83.0	89.8
COc1ccc(C(C(=O)NC2CCCCC2)N(C(=O)CCl)c2ccc(OC)cc2)cc1 (stereo unspecified)	i	92	93	i	98	i	80
COc1ccccc1OCC(=O)/C=C1/N(C)c2ccccc2C1(C)C	i	i	i	i	i	nt	nt
COc1ccc(C2C3=C(Nc4ncnn42)c2ccccc2CCC3)cc1 (stereo unspecified)	i	i	i	i	i	nt	nt
